# Screening data deposited in PubChem by National Center for Advancing Translational Sciences (NCATS).
# An excerpt weighted towards active compounds, which were near 8.5% of everything screened.
# JMJD2E inh = JMJD2E (human) inhibition. JMJD2E catalytic domain, FDH-coupled NADH fluorescence (FDH is formaldehyde dehydrogenase). 230,000 tested, 1.6% active. Potency, µM (top dose mostly 57.1 µM), for the others: at the highest dose activity change, negative = inhibition, usual class: inhibitors. B2RXH2; active means well fitted inhibition curve with a large enough effect, not every such curve was filed as active; inconclusive means small, poorly fitted or top-dose-only effect, or another doubt; inactive means no such curve, though single readings can be large or run the other way;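 further: potency means the concentration at half of the fitted maximal effect; 0% = wells with enzyme and -100% = buffer wells without enzyme; nearly all actives have a fitted effect of over 50% in size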
# RGS12 GoLoco inh = inhibitors of human Gai1-RGS12 GoLoco interaction (red fluorophore) | AID 880 | Potency, µM (titrated, usually from 61.6 µM), for inactives: top-dose activity, negative = inhibition, hits mostly inhibitors | P63096 | 230,000 tested, 0.44% active | Gai1:RGS12 GoLoco peptide FP, rhodamine, 10 min; active means well fitted inhibition curve with a large enough effect, not every such curve was filed as active; inactive means no such curve, though single readings can be large or run the other way; further: potency means the concentration at half of the fitted maximal effect; nearly all actives have a fitted effect of over 30% in size
# NPSR antag = neuropeptide S receptor (human) antagonism, cAMP. Potency, µM (top dose mostly 38.3 µM), without a hit: at the top dose activity change, negative = inhibition, most hits filed as inhibitors. Q6W5P4. CHO-NPSR cells, cAMP TR-FRET, antagonist mode. 220,000 tested, 1% active; further: potency means the concentration at half of the fitted maximal effect; nearly all actives have a fitted effect of over 50% in size
# Target sequence (Q6W5P4 whole entry, looked up): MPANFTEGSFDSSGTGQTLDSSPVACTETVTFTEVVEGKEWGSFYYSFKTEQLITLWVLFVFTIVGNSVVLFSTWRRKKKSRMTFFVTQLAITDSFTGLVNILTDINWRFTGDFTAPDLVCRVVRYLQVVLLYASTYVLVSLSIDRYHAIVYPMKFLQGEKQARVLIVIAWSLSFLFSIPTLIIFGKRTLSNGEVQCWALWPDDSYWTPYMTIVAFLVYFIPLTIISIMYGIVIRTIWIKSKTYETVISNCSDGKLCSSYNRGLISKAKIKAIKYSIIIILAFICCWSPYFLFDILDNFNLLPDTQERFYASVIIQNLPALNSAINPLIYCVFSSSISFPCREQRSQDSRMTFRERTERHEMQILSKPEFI
# Sfp inh = blocks B. subtilis Sfp PPTase activity; Q9F4F7; Biochemical Sfp PPTase activity, qHTS; Potency, µM, for inactives: largest response in the series, negative = inhibition, hits mostly inhibitors; 310,000 tested, 3.5% active; AID 1490;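 further: the enzyme is Sfp with the accession as filed and its product quenches rhodamine fluorescence; potency means the concentration at half of the fitted maximal effect; 0% = enzyme reaction without inhibitor and -100% = no enzyme wells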
#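 Buffer: 50 mM Hepes-Na pH 7.6, 10 mM MgCl2, 0.01% Nonidet P-40, 0.01% BSA. Enzyme 15 nM, pre-exposed to compound 15 min; substrates then added and fluorescence change tracked over 30 min.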
# Coupling enz = coupling enzyme interference in Giardia aldolase counter-screen; coupling enzyme system counterscreen, AmpLite Red fluorescence; 290,000 tested, 0.67% active; activity change, negative = inhibition, % at 58.2 µM, hits read low; in the data active means activity change below about -30%
#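 Fluorescence at 525 nm excitation and 598 nm emission measured inhibition of the coupled detection system without aldolase. Compounds (at 57.5 uM final) were preincubated 10 min at room temperature with coupling enzyme reagent before a 20 min substrate/AmpLite Red step.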
# ALDH1A1 inh = inhibitors of human aldehyde dehydrogenase 1A1; P00352; Purified ALDH1A1, NADH fluorescence, propionaldehyde substrate; Potency, µM (titrated, usually from 75.3 µM), inactives show at the top dose activity, negative = inhibition, usual class: inhibitors; 220,000 tested, 7.3% active; active means well fitted inhibition curve with a large enough effect, not every such curve was filed as active; inconclusive means small, poorly fitted or top-dose-only effect, or another doubt; inactive means no such curve, though single readings can be large or run the other way;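 further: potency means the concentration at half of the fitted maximal effect; plate controls were no enzyme wells and a reference inhibitor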
# Starred values were filed as active, the others as inactive; ? = inconclusive; / = not tested or not shown; ! = repeats disagree; [ ] = another dose, or the depositor's remark. Unless noted, the call rests on the fitted dose curve; in most records, active means well fitted curve in the direction sought with a large enough effect; inconclusive means small, poorly fitted or top-dose-only effect, or another doubt; inactive means no such curve, though single readings can be large; an effect the other way counts as inactive or inconclusive. Unless noted, on the % scale 0 is the no-effect control and ±100 the full control effect.
SMILES,JMJD2E inh,RGS12 GoLoco inh,NPSR antag,Sfp inh,Coupling enz,ALDH1A1 inh
COc1ccc(C2CC(c3ccc(Br)cc3)=NN2C(=O)CN2CCCC2)cc1 (stereo not given),-20%,12%,-18%,10%,1,/
c1csc(-c2cn3ccc4ccccc4c3n2)c1,-3%,5%,-6%,10%,-26,5µM*
CN(C)C(=O)COc1ccc(Oc2ccccc2)cc1,-8%,-3%,5%,-1%,3,-3%
CCCN1CCN(C(=O)C2CCN(S(=O)(=O)c3ccc4c(c3)NC(=O)C(C)S4)CC2)CC1 (stereo not given),/,/,/,12%,/,/
COc1ccc(-c2noc(COc3ccc4c(c3)OCO4)n2)cc1,18%,-13%,-16%[46.1 µM],10µM*,-4,23%
O=C(NC1CCCCC1)C1CCCN(S(=O)(=O)c2cccc3cccnc23)C1 (stereo not given),7%,-6%,32%,12%,-1,/
CCn1c(=O)cc(SCC(=O)N2CCC(C)CC2)c2ccccc21,?,-2%,-24%[46.1 µM],-2%,3,20µM*
COc1cc2nc(N(C)CCCNC(=O)[C@@H]3CCCO3)nc(N)c2cc1OC,?,-8%[21.6 µM],/,-21%,-16,?
CCCN1C(=O)/C(=C/c2cc(C)n(C)c2C)SC1=Nc1ccc(OCC)cc1,4%,-4%,-5%[46.1 µM],5%,1,3.2µM*
CCc1ccc(S(=O)(=O)Nc2ccc(O)c3ccccc23)cc1,/,/,/,-3%,-9,/
CCCc1cc(=O)oc2cc(C)c(CN3CCCC3)c(O)c12,?,55%,-3%[46.1 µM],?,-3,35µM*
